Data: PubChem BioAssay AID651871 (Sanford-Burnham Center for Chemical Genomics, 2012)
Several values for one entry are separate records, joined by “and”; a condition that tells them apart may be missing. Identical values can stand only once.

tested on: H9c2; assay: cardiomyocyte survival under oxidative or metabolic stress – cell-based, panel, H9c2 and HL-1, ATP luminescence, set 2, SAR follow-up (AID 651871); conditions: H9c2/HL-1 cardiomyocytes, 2-deoxyglucose stress, with 2-deoxyglucose, run 4, at 79 µM (top of the series);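 also: cells exposed to stressor for 2 h before ATP readout; reference of the scale not given here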

| Compound | activity (protection/inhibition) |
| --- | --- |
| CCOC(=O)c1cccc(NC(=O)CNC(=O)c2cc(-c3cc(OC)c(OC)c(OC)c3)nc3ccccc23)c1 | 87.2% |
| COc1ccc2c(c1OC)C(=O)N1c3ccccc3C(=O)N(Cc3cccc(Cl)c3Cl)C21 (stereo not drawn) | 57.7% and -8.42% |
| COc1ccc2nc(-c3cc(OC)c(OC)c(OC)c3)cc(C(=O)NCC(=O)Nc3ccc(C(C)=O)cc3)c2c1 | 80.7% |
